# Measurements: the supplement of paper PMC8728848
# Many of the other results were omitted from the sample, so the strongest signals are more common in it than they were.
# B1: EULS2 M4 (Oryza sativa) (protein)
# chain: MVYCRANPNYAMTARNGAVVLAPANPKDEYQHWIKDMRWSTSIKDEEGYPAFALVNKATGQAIKHSLGQSHPVRLVPYNPEVMDESVLWTESRDVGNGFRCIRMVNNIYLNFDAFHGDKYHGGVRDGTDIVLWKWCEGDSLRWKIQPYYILEQKLISEEDLNSAVDHHHHHH
# Tests used:
# Test in all cases: glycan array binding signal (z-score within array); higher = stronger binding
# Settings in all cases: glycan notation: IUPAC condensed, linker removed
# [1] = target: Fuc(a1-2)Gal(b1-4)GlcNAc(b1-3)Gal(b1-4)GlcNAc
# Method in brief: (§1)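 Negative Z-scores can be read as non-binding. The Z-score is calculated within each array and then averaged across arrays of one protein sequence at different concentrations or buffers and across linkers. Arrays, 3228 in all, were curated from the Consortium for Functional Glycomics database and kept only where the protein sequence was available.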
# [2] = target: Fuc(a1-2)Gal(b1-4)GlcNAc(b1-6)GalNAc
# Method in brief: as §1
# [3] = target: Fuc(a1-2)[GalNAc(a1-3)]Gal
# Method in brief: as §1
# [4] = target: Fuc(a1-2)[GalNAc(a1-3)]Gal(b1-3)GalNAc(b1-3)Gal(a1-4)Gal(b1-4)Glc
# Method in brief: as §1
# [5] = target: Fuc(a1-2)[GalNAc(a1-3)]Gal(b1-4)[Fuc(a1-3)]GlcNAc
# Method in brief: as §1
# [6] = target: Fuc(a1-3)[Gal3S(b1-4)]GlcNAc6S
# Method in brief: as §1
# [7] = target: Gal(a1-3)Gal(b1-4)GlcNAc(b1-6)GalNAc
# Method in brief: as §1
# [8] = target: Gal(a1-3)[Gal(a1-4)]Gal(b1-4)GlcNAc
# Method in brief: as §1
# [9] = target: Gal(b1-3)GlcNAc(a1-3)Gal(b1-4)GlcNAc
# Method in brief: as §1
# [10] = target: Gal(b1-3)GlcNAc(b1-2)Man(a1-3)[Gal(b1-3)GlcNAc(b1-2)Man(a1-6)]Man(b1-4)GlcNAc(b1-4)GlcNAc
# Method in brief: as §1
# [11] = target: Gal(b1-3)GlcNAc(b1-2)Man(a1-3)[GlcNAc(b1-4)][Gal(b1-3)GlcNAc(b1-2)Man(a1-6)]Man(b1-4)GlcNAc(b1-4)GlcNAc
# Method in brief: as §1
# [12] = target: Gal(b1-3)[GlcNAc(b1-6)]GalNAc
# Method in brief: as §1
# Gal(b1-4)GlcNAc(b1-2)Man = target: Gal(b1-4)GlcNAc(b1-2)Man
# Method in brief: as §1
# [13] = target: Gal(b1-4)GlcNAc(b1-2)Man(a1-3)Man(b1-4)GlcNAc(b1-4)GlcNAc
# Method in brief: as §1
# [14] = target: Gal(b1-4)GlcNAc(b1-2)Man(a1-3)[Man(a1-6)]Man(b1-4)GlcNAc(b1-4)GlcNAc
# Method in brief: as §1
# [15] = target: Gal(b1-4)GlcNAc(b1-3)Gal(b1-4)GlcNAc(b1-2)[Gal(b1-4)GlcNAc(b1-3)Gal(b1-4)GlcNAc(b1-6)]Man(a1-6)[Gal(b1-4)GlcNAc(b1-3)Gal(b1-4)GlcNAc(b1-2)Man(a1-3)]Man(b1-4)GlcNAc(b1-4)GlcNAc
# Method in brief: as §1
# [16] = target: Gal(b1-4)GlcNAc(b1-3)Gal(b1-4)GlcNAc(b1-3)Gal(b1-4)GlcNAc(b1-3)Gal(b1-4)GlcNAc(b1-3)Gal(b1-4)GlcNAc(b1-2)Man(a1-3)[Gal(b1-4)GlcNAc(b1-3)Gal(b1-4)GlcNAc(b1-3)Gal(b1-4)GlcNAc(b1-3)Gal(b1-4)GlcNAc(b1-3)Gal(b1-4)GlcNAc(b1-2)Man(a1-6)]Man(b1-4)GlcNAc(b1-4)GlcNAc
# Method in brief: as §1
# [17] = target: Gal(b1-4)GlcNAc(b1-3)Gal(b1-4)GlcNAc(b1-3)Gal(b1-4)GlcNAc(b1-3)Gal(b1-4)GlcNAc(b1-3)Gal(b1-4)GlcNAc(b1-2)[Gal(b1-4)GlcNAc(b1-3)Gal(b1-4)GlcNAc(b1-3)Gal(b1-4)GlcNAc(b1-3)Gal(b1-4)GlcNAc(b1-3)Gal(b1-4)GlcNAc(b1-6)]Man(a1-6)[Gal(b1-4)GlcNAc(b1-3)Gal(b1-4)GlcNAc(b1-3)Gal(b1-4)GlcNAc(b1-3)Gal(b1-4)GlcNAc(b1-3)Gal(b1-4)GlcNAc(b1-2)Man(a1-3)]Man(b1-4)GlcNAc(b1-4)[Fuc(a1-6)]GlcNAc
# Method in brief: as §1
# [18] = target: Gal(b1-4)GlcNAc(b1-6)GalNAc
# Method in brief: as §1
# Gal3S(b1-4)Glc = target: Gal3S(b1-4)Glc
# Method in brief: as §1
# Gal3S6S(b1-4)GlcNAc = target: Gal3S6S(b1-4)GlcNAc
# Method in brief: as §1
# Gal6S(b1-4)GlcNAc6S = target: Gal6S(b1-4)GlcNAc6S
# Method in brief: as §1
# GalNAc(a1-3)GalNAc = target: GalNAc(a1-3)GalNAc
# Method in brief: as §1
# Glc(a1-6)Glc(a1-6)Glc = target: Glc(a1-6)Glc(a1-6)Glc
# Method in brief: as §1
# [19] = target: GlcNAc(b1-2)Gal(b1-3)GalNAc
# Method in brief: as §1
# [20] = target: GlcNAc(b1-2)Man(a1-3)[GlcNAc(b1-2)Man(a1-6)]Man(b1-4)GlcNAc(b1-4)[Fuc(a1-6)]GlcNAc
# Method in brief: as §1
# [21] = target: GlcNAc(b1-2)[GlcNAc(b1-4)]Man(a1-3)[GlcNAc(b1-4)][GlcNAc(b1-2)Man(a1-6)]Man(b1-4)GlcNAc(b1-4)GlcNAc
# Method in brief: as §1
# [22] = target: GlcNAc(b1-3)Gal(b1-4)GlcNAc(b1-2)[GlcNAc(b1-3)Gal(b1-4)GlcNAc(b1-6)]Man(a1-6)[GlcNAc(b1-3)Gal(b1-4)GlcNAc(b1-2)Man(a1-3)]Man(b1-4)GlcNAc(b1-4)GlcNAc
# Method in brief: as §1
# [23] = target: GlcNAc(b1-3)Gal(b1-4)GlcNAc(b1-3)Gal(b1-4)GlcNAc(b1-2)[GlcNAc(b1-3)Gal(b1-4)GlcNAc(b1-3)Gal(b1-4)GlcNAc(b1-6)]Man(a1-6)[GlcNAc(b1-3)Gal(b1-4)GlcNAc(b1-3)Gal(b1-4)GlcNAc(b1-2)Man(a1-3)]Man(b1-4)GlcNAc(b1-4)[Fuc(a1-6)]GlcNAc
# Method in brief: as §1
# [24] = target: GlcNAc(b1-3)Gal(b1-4)GlcNAc(b1-6)[Gal(b1-3)]GalNAc
# Method in brief: as §1
# [25] = target: GlcNAc(b1-4)GlcNAc(b1-4)GlcNAc
# Method in brief: as §1
# [26] = target: Man(a1-2)Man(a1-3)[Man(a1-2)Man(a1-6)]Man(a1-6)[Man(a1-2)Man(a1-2)Man(a1-3)]Man(b1-4)GlcNAc(b1-4)GlcNAc
# Method in brief: as §1
# Man(a1-6)Man = target: Man(a1-6)Man
# Method in brief: as §1
# [27] = target: Neu5Ac(a2-3)Gal(b1-3)]Neu5Ac(a2-3)Gal(b1-4)]GlcNAc
# Method in brief: as §1
# [28] = target: Neu5Ac(a2-3)Gal(b1-4)GlcNAc(b1-2)Man
# Method in brief: as §1
# [29] = target: Neu5Ac(a2-3)Gal(b1-4)GlcNAc(b1-3)Gal(b1-4)GlcNAc(b1-6)[Gal(b1-3)]GalNAc
# Method in brief: as §1
# [30] = target: Neu5Ac(a2-3)Gal(b1-4)GlcNAc(b1-6)GalNAc
# Method in brief: as §1
# [31] = target: Neu5Ac(a2-3)Gal(b1-4)GlcNAc(b1-6)[Gal(b1-3)]GalNAc
# Method in brief: as §1
# [32] = target: Neu5Ac(a2-3)Gal(b1-4)GlcNAc6S
# Method in brief: as §1
# [33] = target: Neu5Ac(a2-3)Gal(b1-4)[Fuc(a1-3)]GlcNAc(b1-3)Gal(b1-4)GlcNAc
# Method in brief: as §1
# [34] = target: Neu5Ac(a2-3)Gal(b1-4)[Fuc(a1-3)]GlcNAc6S
# Method in brief: as §1
# Neu5Ac(a2-3)GalNAc = target: Neu5Ac(a2-3)GalNAc
# Method in brief: as §1
# [35] = target: Neu5Ac(a2-3)GalNAc(b1-4)GlcNAc
# Method in brief: as §1
# [36] = target: Neu5Ac(a2-6)Gal(b1-4)GlcNAc(b1-2)Man(a1-3)Man(b1-4)GlcNAc(b1-4)GlcNAc
# Method in brief: as §1
# [37] = target: Neu5Ac(a2-6)Gal(b1-4)GlcNAc(b1-3)Gal(b1-3)GlcNAc
# Method in brief: as §1
# [38] = target: Neu5Ac(a2-6)Gal(b1-4)GlcNAc(b1-3)Gal(b1-4)[Fuc(a1-3)]GlcNAc(b1-3)Gal(b1-4)[Fuc(a1-3)]GlcNAc
# Method in brief: as §1
# [39] = target: Neu5Ac(a2-6)Gal(b1-4)GlcNAc(b1-3)[Neu5Ac(a2-6)Gal(b1-4)GlcNAc(b1-6)]GalNAc
# Method in brief: as §1
# [40] = target: Neu5Ac(a2-6)Gal(b1-4)GlcNAc(b1-6)[Gal(b1-3)GlcNAc(b1-3)]Gal(b1-4)Glc
# Method in brief: as §1
# [41] = target: Neu5Ac(a2-8)Neu5Ac(a2-8)Neu5Ac
# Method in brief: as §1
# Neu5Ac(b2-6)GalNAc = target: Neu5Ac(b2-6)GalNAc
# Method in brief: as §1
# [42] = target: Neu5Gc(a2-3)Gal(b1-4)GlcNAc(b1-3)Gal(b1-4)GlcNAc(b1-2)Man(a1-3)[Neu5Gc(a2-3)Gal(b1-4)GlcNAc(b1-3)Gal(b1-4)GlcNAc(b1-2)Man(a1-6)]Man(b1-4)GlcNAc(b1-4)GlcNAc
# Method in brief: as §1
# [43] = target: Neu5Gc(b2-6)Gal(b1-4)GlcNAc
# Method in brief: as §1
binder,measurement,setting,value
B1,glycan array binding signal (z-score),[1],-0.01
same,glycan array binding signal (z-score),[2],-0.469
same,glycan array binding signal (z-score),[3],-0.348
same,glycan array binding signal (z-score),[4],-0.473
same,glycan array binding signal (z-score),[5],-0.416
same,glycan array binding signal (z-score),[6],-0.356
same,glycan array binding signal (z-score),[7],0.31
same,glycan array binding signal (z-score),[8],7
same,glycan array binding signal (z-score),[9],-0.21
same,glycan array binding signal (z-score),[10],-0.259
same,glycan array binding signal (z-score),[11],4.91
same,glycan array binding signal (z-score),[12],-0.511
same,glycan array binding signal (z-score),Gal(b1-4)GlcNAc(b1-2)Man,-0.202
same,glycan array binding signal (z-score),[13],2.57
same,glycan array binding signal (z-score),[14],7.18
same,glycan array binding signal (z-score),[15],6.97
same,glycan array binding signal (z-score),[16],-0.273
same,glycan array binding signal (z-score),[17],4.92
same,glycan array binding signal (z-score),[18],-0.124
same,glycan array binding signal (z-score),Gal3S(b1-4)Glc,0.203
same,glycan array binding signal (z-score),Gal3S6S(b1-4)GlcNAc,-0.485
same,glycan array binding signal (z-score),Gal6S(b1-4)GlcNAc6S,-0.349
same,glycan array binding signal (z-score),GalNAc(a1-3)GalNAc,-0.218
same,glycan array binding signal (z-score),Glc(a1-6)Glc(a1-6)Glc,0.287
same,glycan array binding signal (z-score),[19],-0.527
same,glycan array binding signal (z-score),[20],-0.215
same,glycan array binding signal (z-score),[21],-0.288
same,glycan array binding signal (z-score),[22],0.417
same,glycan array binding signal (z-score),[23],-0.364
same,glycan array binding signal (z-score),[24],-0.431
same,glycan array binding signal (z-score),[25],-0.101
same,glycan array binding signal (z-score),[26],-0.4
same,glycan array binding signal (z-score),Man(a1-6)Man,0.713
same,glycan array binding signal (z-score),[27],-0.232
same,glycan array binding signal (z-score),[28],7.63
same,glycan array binding signal (z-score),[29],-0.233
same,glycan array binding signal (z-score),[30],-0.226
same,glycan array binding signal (z-score),[31],-1.27
same,glycan array binding signal (z-score),[32],4.39
same,glycan array binding signal (z-score),[33],0.35
same,glycan array binding signal (z-score),[34],-0.364
same,glycan array binding signal (z-score),Neu5Ac(a2-3)GalNAc,0.083
same,glycan array binding signal (z-score),[35],0.042
same,glycan array binding signal (z-score),[36],-0.572
same,glycan array binding signal (z-score),[37],2.81
same,glycan array binding signal (z-score),[38],4.01
same,glycan array binding signal (z-score),[39],7.46
same,glycan array binding signal (z-score),[40],-0.428
same,glycan array binding signal (z-score),[41],-0.325
same,glycan array binding signal (z-score),Neu5Ac(b2-6)GalNAc,0.656
same,glycan array binding signal (z-score),[42],-0.344
same,glycan array binding signal (z-score),[43],-0.504
